In PubChem BioAssay (NCI):
Compounds without any hit were thinned out: in the full panel of roughly 83,000, 20% have a hit.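 Compound tested at a single concentration for 48 hours in 96-well plates; a percent growth value below 10 was scored as active.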 A number with no mark means an inactive call. Active and inactive are the calls of the source.

Assays:
Test in all cases: NCI-60 one-dose screen, 48 h (100 = growth as untreated, 0 = no growth, -100 = all killed)
Settings in all cases: 10 µM unless noted
[1] = system: DU-145 prostate
[2] = system: K-562 leukemia
[3] = system: MALME-3M melanoma
[4] = system: MDA-MB-231 breast
[5] = system: RXF 393 renal
[6] = system: SF-268 CNS
[7] = system: SF-539 CNS
[8] = system: UACC-257 melanoma
[9] = system: M14 melanoma
[10] = system: SF-295 CNS

| SMILES | growth [1] | growth [2] | growth [3] | growth [4] | growth [5] | growth [6] | growth [7] | growth [8] | growth [9] | growth [10] |
| --- | --- | --- | --- | --- | --- | --- | --- | --- | --- | --- |
| Cc1ccc(Nc2nc(NCCO)c3ccccc3n2)cc1C | -14.6% (active) | 11.1% | 43.8% | 12.6% | 42.5% | 20.1% | 7% (active) | 62% | 24.4% | – |
| CCC1CCc2nc3sc(C(=O)Nc4cccc(F)c4)c(N)c3cc2C1 (stereo not drawn) | 60% | 28.6% | 34.8% | 78.3% | 65.8% | 68.2% | 58.8% | 49.5% | 47.5% | – |
| Brc1ccccc1Cn1c(-c2cncs2)nc2ccccc21 | 98.4% | 74.6% | 98% | 71.2% | 97.6% | 92.1% | 88.5% | 96% | 92.9% | – |
| CCOC(=O)Nc1ccc2nc(-c3cscn3)[nH]c2c1 | 72.9% | 19.1% | 22% | 59.9% | 39.2% | 66.5% | 62.9% | 66.6% | 16.1% | – |
| CC1(C)C2CCC(O)(C(=O)O)C1C2 (stereo not drawn) | – | 108% | 109% | 98.9% | 136% | 112% | 103% | 124% | 105% | 103% |
| CC1CN(CCCOC(=O)Nc2ccc(Cl)cc2)CCN1C(C)(C)C (stereo not drawn) | – | 90.8% | 102% | 102% | 126% | 106% | 125% | 108% | 99.7% | 107% |
| O=C(NCCNC(=O)c1cc(S(=O)(=O)NCCc2ccccc2)c(O)c(O)c1O)c1cc(S(=O)(=O)NCCc2ccccc2)c(O)c(O)c1O | 77.1% | – | 94.3% | 59.9% | 78.1% | 45.9% | 20.3% | 86.1% | 44.4% | – |
| C=CCOc1c(Br)cc(Br)cc1Br | 81.8% | 52.2% | – | 44.6% | 76.9% | 68.7% | 45.4% | 79% | 73.5% | – |
| NCCCOc1cc2ccccc2cc1C(=O)NCCCOc1cc2ccccc2cc1C(=O)Nc1ccc(Cl)cc1O | -21.3% (active) | – | -82.5% (active) | -87.9% (active) | -96.5% (active) | -27.8% (active) | -93.7% (active) | -69.2% (active) | -74.6% (active) | – |
| COc1ccc(/C(=C\c2ccc3c(c2)OCO3)C(=O)Nc2nc3ccc(F)cc3s2)cc1OC | 98.2% | 101% | – | 109% | 111% | 98.5% | 96.3% | 112% | 94.3% | – |
| CCOc1cccc(/C=N/NC(=O)c2ccc(Nc3ccnc(C(F)(F)F)c3)cc2)c1O | 29.8% | – | 19.9% | 27.4% | 22% | 22.7% | 0.3% (active) | 12.4% | -20.3% (active) | 8.46% (active) |
| O=C(CCCCCCc1nc2ccc(Br)cc2[nH]1)NO | – | 6.07% (active) | -6.27% (active) | 2.73% (active) | -78.3% (active) | 11.1% | 17.8% | -11% (active) | -16.1% (active) | -17.2% (active) |
| CC(=O)N[C@@H](CCC(N)=O)C(=O)O | 112% | 9.01% (active) | – | 87.2% | 90% | 108% | 113% | 97.4% | 93.4% | – |
| Nc1ncnc2c1N=C(c1ccc(F)cc1)CC(c1sc(Cl)nc1Cl)N2 (stereo not drawn) | 98.8% | – | 111% | 88.2% | 78.3% | 85.4% | 85.7% | 91% | 109% | 95.8% |
| O=C(O)c1ccccc1N=Cc1ccccc1 | 108% | 99.2% | – | 109% | 132% | 109% | 101% | 113% | 109% | – |
| Cc1ccc(O)c(Cc2ccccc2)c1 | 108% | – | 143% | 96.7% | 103% | 99.6% | 100% | 93.7% | 101% | – |
| CN=C1C=C/C(=N/N=c2/ccn(O)cc2C)C=C1C | 104% | 115% | – | 86.4% | 96.8% | 102% | 90.2% | 98.5% | 101% | – |
| COc1ccc2c(c1)CCCC21C(=O)Nc2ccccc21 (stereo not drawn) | 103% | – | 102% | 99.4% | 110% | 86.6% | 101% | 110% | 109% | – |
| SCc1ccc(CS)cc1 | 116% | – | 106% | 123% | 112% | – | 104% | 114% | 106% | 109% |
| O=C(Cc1ccc(Nc2ccnc(C(F)(F)F)c2)cc1)N/N=C/c1ccccc1O | 39.3% | – | 38.8% | 27.9% | 49% | 28.6% | 24.1% | 34.7% | 8.64% (active) | 30% |
| COCCCNCC(=O)Nc1c(C)cccc1C | 113% | 120% | – | 96.6% | 113% | 109% | 95.3% | 106% | 114% | – |
| COc1cc(-c2n/c(=C\c3c(O)[nH]c4cc(Cl)ccc34)cc3c2=Nc2ccccc2-3)cc(OC)c1OC | 30.6% | 49.1% | – | 53.1% | 28.7% | 22.5% | 62.7% | 40.9% | 37.7% | – |
| CCN(CC)CCNc1c(C)cc(CO)c(Cl)c1C | 120% | 115% | – | 104% | 119% | – | 103% | 96.7% | 110% | 104% |
| COc1ccc(/C(=C\c2cc(OC)c(OC)c(OC)c2)C(=O)Nc2nc3ccc(Cl)cc3s2)cc1 | 93% | – | 93.8% | 90.9% | 109% | 71.1% | 100% | 92.1% | 105% | – |
| Nc1c(C(=O)c2ccc(Br)cc2)sc2nc3c(cc12)CCCC3 | 92.4% | – | 82.6% | 91% | 62.5% | 101% | 92% | 91.9% | 82.7% | 98.2% |
| O=C(Nc1cccc(Cl)c1)Nc1cc(C(F)(F)F)ccc1Cl | – | 16.4% | 5.85% (active) | 25.5% | 40.7% | 41.8% | 43.5% | 19.6% | 18.2% | -1.4% (active) |
| O=C(Nc1ccc(Br)cc1)Nc1ccccc1Cl | 91.1% | 84.5% | – | 72.5% | 83% | 93.8% | 89.3% | 88% | 89.2% | – |
| Cc1cc(NC(=O)c2ccc(N)cc2)ccc1N=Nc1ccc2cc(S(=O)(=O)O)cc(S(=O)(=O)O)c2c1 | – | 110% | 116% | 109% | 110% | 115% | 107% | 102% | 112% | 106% |
| CN1CCN(c2ccc(N3Cc4ccccc4OC4=C3C(=O)c3c(O)ccc(O)c3C4=O)cn2)CC1 | -95.9% (active) | – | -84.2% (active) | -75.1% (active) | -93.6% (active) | -6.04% (active) | -58.3% (active) | -88.9% (active) | -76.8% (active) | – |
| CC1=C(O)C(=O)C(c2c(C)cc(C)c(Br)c2C)=C(O)C1=O | 78.4% | 48.8% | – | 93.5% | 28.9% | – | 65.2% | 86.5% | 70.2% | 52.6% |
